High-throughput results from PubChem BioAssay.
A selection: hits, their analogues and other compounds. The true share with any hit is near 21%.
Pf growth 48h = P. falciparum growth inhibition at 48 hours (one generation); P. falciparum luciferase growth in erythrocytes, 48 h; Potency, µM (top dose mostly 28.7 µM), without a hit: at the highest dose activity change, negative = inhibition, usual class: inhibitors; 310,000 tested, 5.9% active; active means well fitted inhibition curve with a large enough effect; inconclusive means small, poorly fitted or top-dose-only effect, or another doubt; inactive means no such curve, though single readings can be large or run the other way; further: potency means the concentration at half of the fitted maximal effect; on the % scale 0 is the no-effect control and ±100 the full control effect
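Luciferase-expressing P. falciparum in infected erythrocytes (2% hematocrit, 0.1% parasitemia final) in RPMI 1640/0.5% Albumax were exposed to compound for 48 hours at 37 C, 5% CO2; growth read as luminescence.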
Shiga inhibitor = blocks Shiga toxin action in Vero cells | inhibition, % at 38.7 µM | 290,000 tested, 9.2% active | Vero cells, Shiga toxin protein synthesis inhibition reporter; in the data active means inhibition mostly above about 28%, no sharp cut-off; inactive means mostly below about 43%; further: 0% is about no effect
NS1 inh = inhibitors of influenza NS1 protein function; Potency, µM (highest dose often 46.1 µM), inactives show top-dose activity, positive = more growth; 270,000 tested, 0.4% active; AID 2326; further: potency means the concentration at half of the fitted maximal effect; actives are rising curves; nearly all actives have a fitted effect of over 50% in size
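Compounds were scored for reversing the slow growth caused by influenza A NS1 in S. cerevisiae, measured by optical density at 600 nm. Assay medium contained 2% galactose at pH 6.0; NS1-free yeast of the same strain were the positive control.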
SARS PLpro yeast = inhibitors of SARS-CoV papain-like protease in yeast; S. cerevisiae expressing SARS-CoV PLpro, growth rescue; 330,000 tested, 0.19% active; Potency, µM (top dose mostly 32.9 µM), inactives show top-dose activity, positive = growth rescue, usual class: activators; further: potency means the concentration at half of the fitted maximal effect; 0% is about no effect; nearly all actives have a fitted effect of over 55% in size
Cycloheximide cs = counter-screen hit for Shiga toxin inhibitors, cycloheximide | cell reporter, cycloheximide protein synthesis inhibition counterscreen | max response, % | 300,000 tested, 12% active; in the data active means max response mostly above about 13%, no sharp cut-off; inactive means mostly below about 14%; further: read at 38.3 µM for the half of the compounds with a filed dose; 0% is about no effect
Pf growth 96h = P. falciparum growth inhibition at 96 hour, primary screen for plastid delayed-death inhibitors; P. falciparum luciferase reporter growth, 96 h; 320,000 tested, 6.9% active; AID 504834; Potency, µM (highest dose often 28.7 µM), without a hit: at the highest dose activity change, negative = inhibition, most hits filed as inhibitors; active means well fitted inhibition curve with a large enough effect; inconclusive means small, poorly fitted or top-dose-only effect, or another doubt; inactive means no such curve, though single readings can be large or run the other way; further: potency means the concentration at half of the fitted maximal effect; on the % scale 0 is the no-effect control and ±100 the full control effect
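P. falciparum expressing integrated firefly luciferase grown in erythrocytes (2% hematocrit, 0.05% parasitemia final) with compounds for 96 hours at 37 C, 5% CO2. Growth inhibition read as loss of luminescence after adding luciferase detection reagent.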
* hit, by the source's call; ? = inconclusive; . = no result given. Unless noted, the call rests on the fitted dose curve.

SMILES | Pf growth 48h | Shiga inhibitor | NS1 inh | SARS PLpro yeast | Cycloheximide cs | Pf growth 96h
Cc1cccc(CNCc2ccccc2)c1 | 31.4% | 22.9 | -2.4% | -15.5% | 19.1 | 69.2%
Cc1ccc(CSc2nnc(-c3ccco3)o2)cc1 | . | 107.3* | -111.2% | -14.7% | 33.2* | 129.6%
CN(C)c1ccc(N=C/C=C2/N(C)c3ccccc3C2(C)C)cc1 | -60.9% | 77.5* | -16.1% | -11.5% | 62.0* | ?
COc1ccc(NC(=O)CS(=O)CC(=O)Nc2ccc(OC)c(OC)c2)cc1 (stereo not given) | . | 3.4 | -6.2% | 0.2% | 0.8 | 10.2%
CN(CC(=O)Nc1cccc(Cl)c1)S(=O)(=O)c1ccc2c(c1)n(C)c(=O)c(=O)n2C | ? | -5.3 | 0.3% | 11.4% | -8.7 | 0.9%
CCOc1ccc(S(=O)(=O)N2CCN(Cc3ccc4c(c3)OCO4)CC2)cc1C | 33.2% | 2.2 | -53.0% | -2.8% | 6.9 | 12.3%
CCOC(=O)CCCSc1nc(-c2ccc3c(c2)OCO3)cc(C(F)(F)F)c1C#N | 3.2% | -10.1 | 2.3% | 14.1% | -2.0 | -6.2%
COc1cccc(N=Cc2nc(-c3ccccc3)oc2OC(C)=O)c1 | 49.4% | 48.0* | -4.4% | -1.9% | 8.5 | 146.6%
COc1ccc(S(=O)(=O)N2CCOC2CNC(=O)C(=O)NCc2ccccn2)cc1C (stereo not given) | 0.9% | -4.7 | 1.0% | 19.0% | -3.1 | 10.5%
Cn1cccc1/C=C1\CCC/C(=C\c2cccn2C)C1=O | . | 109.1* | -1.9% | -5.8% | 52.0* | -7.7%
COc1ccc2oc(C(=O)NNC(=O)c3ccc(F)cc3)c(C)c2c1 | 4.4% | . | . | -3.3% | . | 31.8%
O=C(c1ccc2ccccc2c1)C1CCCN(C(=O)c2cccnc2)C1 (stereo not given) | 3.9% | -0.3 | -7.3% | -0.6% | 14.3 | -7.6%
COc1ccc(OC)c2[nH]c(=O)c(CCNC(=O)c3ccc(S(=O)(=O)N4CCCC4)cc3)cc12 | ? | -15.0 | -41.4% | 0.7% | -2.5 | 55.0%
Cc1ccc(CNC(=O)CN2C(=O)NC(C)(c3cccc(Br)c3)C2=O)cc1 (stereo not given) | -1.3% | -4.8 | -2.4% | 0.0% | -0.5 | ?
Cc1ccc(C(=O)Oc2oc(-c3ccccc3)nc2C=Nc2ccc(N(C)C)cc2)cc1 | 161.7% | 130.5* | 19.5% | -0.7% | 78.0* | 96.4%
CCOc1ncccc1C(=O)Nc1ccc(OC)c(S(=O)(=O)N2CCCCC2)c1 | -29.6% | -2.2 | -1.0% | 0.1% | 5.5 | -29.4%
CC1(C)OC[C@@H]2O[C@@]3(C(=O)O)OC(C)(C)O[C@@H]3[C@@H]2O1 | 3.9% | . | . | . | . | -13.5%
COC(=O)C1CCN(C(=O)C2CCN(C(=O)[C@H](C)NS(=O)(=O)c3ccc(C)cc3)CC2)CC1 | ? | -1.4 | -15.2% | 1.1% | -1.7 | 11.7µM*
CCOc1cc(NC(=O)c2ccco2)c(OCC)cc1NC(=O)Cc1cccc(OC)c1 | 4.65µM* | -4.3 | -9.2% | -8.2% | -4.3 | 1.1%
Cc1ccc(S(=O)(=O)NNC(=O)Nc2ccccc2F)c(C)c1 | 15.2% | 15.8 | 7.1% | 0.5% | 5.1 | -11.1%
CCCCN1C(=O)N(c2nnc(C(C)(C)C)s2)C(O)C1c1ccc(C)cc1 (stereo not given) | 8.28µM* | 29.9 | -1.5% | -1.8% | 16.7* | 10.4µM*
COC(=O)c1ccc(N=NN2CCOCC2)cc1 | 187.1% | 34.4* | 4.3% | ? | 40.9* | 12.7%
CCOc1ccc(-n2c(C)nc(O)c2N=Nc2ccccc2)cc1 | 52.2% | 67.4 | . | -1.1% | 17.3* | -12.9%
O=C(CCNC(=O)Cn1ccc2ccccc2c1=O)NCc1ccccn1 | 15.8% | -9.9 | . | -4.4% | -1.8 | ?
CN(CC1CCCN(CCc2cccc(C(F)(F)F)c2)C1)C(=O)c1cc2ccccc2o1 (stereo not given) | 10.4µM* | -3.1 | -4.7% | 0.6% | -0.1 | 30.6%
SMILES | Pf growth 48h | Shiga inhibitor | NS1 inh | SARS PLpro yeast | Cycloheximide cs | Pf growth 96h
COc1cccc(-c2noc(CCCC(=O)NC3CCCC3)n2)c1 | -5.6% | 4.0 | 6.2% | -11.3% | 14.8* | 2.33µM*
CC(=O)Oc1ccc(-c2nc(-c3cccnc3)no2)cc1 | 120.7% | 41.2* | -18.7% | -7.4% | 38.9* | 29.7%
Cc1cccc(NS(=O)(=O)c2cc3c4c(c2)CC(=O)N4CCC3)c1C | ? | 4.5 | 10.7% | 1.3% | -0.8 | 75.0%
COc1ccc(C(=O)N2CCOC2CNC(=O)C(=O)NCCc2ccc(OC)c(OC)c2)cc1 (stereo not given) | ? | -3.3 | 9.3% | -2.5% | -2.7 | -20.6%
COc1ccc(S(=O)(=O)NCCN2CCOCC2)cc1Br | 0.7% | -9.9 | -4.5% | 17.3% | -0.8 | 10.4µM*
O=c1[nH]cnc2scc(C3COc4ccccc4O3)c12 (stereo not given) | 53.7% | -3.4 | -42.0% | -9.3% | 13.8* | 1.7%
CCc1nnc(NC(=O)c2ccc(C)o2)s1 | 82.4% | 44.0* | -8.3% | -1.4% | 36.2* | 53.2%
CNC(=S)N1CCN(c2nc(-c3cccc(OC)c3)cs2)CC1 | -12.5% | 1.1 | 9.8% | 2.7% | 9.9* | 11.7µM*
Cc1cc(/C=N/n2cnnc2)c(C)n1-c1ccc(OCc2ccc(Cl)cc2)cc1 | . | 92.5* | -134.7% | -30.2% | 51.6* | 11.7µM*
COc1ccc(Cl)cc1Nc1nc(-c2cccnc2)cs1 | ? | -0.7 | -24.8% | -11.9% | 10.6 | 1.6%
C=C1CC2C(CC[C@]3(C)C(=O)CCC23)[C@]2(C)C=CC(=O)C=C12 (stereo not given in full) | ? | . | . | . | . | 13.5µM*
CCOc1ccc(OCCCC(=O)N2CCN(S(=O)(=O)c3ccc(Cl)cc3)CC2)cc1 | 4.7% | . | . | -1.4% | . | 7.1%
C#CCN1C(=O)S/C(=C/C=C/c2ccc(N(C)C)cc2)C1=O | 157.8% | 115.6* | 19.5% | 15.4% | 47.1* | ?
O=C(COC(=O)/C=C/c1ccc(S(=O)(=O)N2CCOCC2)cc1)Nc1ccccc1F | . | . | . | 3.1% | . | .
CN(C)/C=N/C(=S)Nc1ccc(Cl)cc1Cl | 37.3% | 74.3* | -3.7% | -1.6% | 57.3* | 8.9%
CCc1ccc(C2=NN(CCC(=O)NC(C)CCc3ccccc3)C(=O)CC2)cc1 (stereo not given) | ? | -18.0 | . | -5.9% | -4.9 | 0.5%
COc1ccc(NC(=S)N(Cc2ccc(N(C)C)cc2)Cc2ccco2)cc1 | 3.2% | 17.0 | 10.0% | -23.9% | 13.6* | 0.657µM*
COCCNC(=O)CN(C(=O)c1ccc(N2CCCC2)nc1)c1ccc(Cl)cc1 | -18.2% | -6.4 | 2.5% | -0.4% | -5.3 | ?
Cc1noc(C)c1COc1ccc(C(=O)OCC(=O)Nc2ccc3c(c2)OCO3)cc1 | 2.1% | -4.5 | 1.8% | 11.2% | -2.4 | 20.3%
CCOC(=O)c1ccccc1NC(=O)c1ccc2c(SCC(=O)O)c3c(nc2c1)CCCC3 | 2.33µM* | -3.2 | 25.5% | -0.7% | -1.7 | ?
